Source: PubChem BioAssay
Only some compounds are listed: those with a hit (about 4.1% of all), similar ones and a draw of the others.
Rv3671c inh: Rv3671c serine protease inhibitors, primary screen, biochemical, fluorescence polarization, M. tuberculosis H37Rv | P9WHR9 | inhibition, % at 5.96 µM | actives 0.048% (n = 320,000) | AID 2606, 2010; in the data active = inhibition above about 38%;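 note: extracellular domain of Rv3671c used as enzyme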
Target sequence (P9WHR9 whole entry, looked up, the tested form may be a part): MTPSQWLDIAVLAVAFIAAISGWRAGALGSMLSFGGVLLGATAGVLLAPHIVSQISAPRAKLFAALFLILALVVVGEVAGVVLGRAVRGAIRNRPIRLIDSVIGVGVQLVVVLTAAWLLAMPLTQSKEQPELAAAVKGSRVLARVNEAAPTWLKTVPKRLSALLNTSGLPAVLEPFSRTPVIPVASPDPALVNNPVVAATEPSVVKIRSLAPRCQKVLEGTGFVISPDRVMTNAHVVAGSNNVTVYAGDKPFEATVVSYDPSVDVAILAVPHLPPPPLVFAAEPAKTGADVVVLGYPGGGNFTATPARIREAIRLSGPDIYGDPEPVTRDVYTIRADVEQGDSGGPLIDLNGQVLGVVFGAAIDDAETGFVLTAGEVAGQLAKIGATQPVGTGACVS
Vc quorum ag-1: inducers of Vibrio cholerae quorum light production without autoinducers, primary screen, BH1578 luxS cqsA deficient, single point. actives 0.16% (n = 350,000). activation, % at 18.7 µM. AID 588436, 2011. V. cholerae BH1578 lux reporter, luminescence, 6 h; in the data active = activation mostly above about 9.7%, no sharp cut-off; inconclusive = no clear call, values can overlap the other calls; inactive = mostly below about 3.7%
RecA intein inh: Mtb RecA intein splicing inhibitors, primary screen, biochemical, fluorescence, HTS | AID 2221, 2009 | inhibition, % (test concentration not listed) | actives 0.75% (n = 290,000) | Protein RecA (Mycobacterium tuberculosis (strain ATCC 25618 / H37Rv)), P9WHJ3 | cell-free RecA intein splicing; in the data active = inhibition above about 30%; inconclusive = no clear call, values can overlap the other calls
GDH-TPI inh: GDH-TPI coupling enzyme inhibitors, primary screen, artefact control for M. tuberculosis FBA inhibitor project, biochemical, absorbance, full deck. GDH-TPI coupled enzyme counterscreen, NADH absorbance. actives 1.2% (n = 360,000). AID 588335, 2011. inhibition, % at 4.8 µM; in the data active = inhibition above about 30%
Mtb FBA inh: Mtb FBA enzyme inhibitors, primary screen, biochemical, fluorescence, strain H37Rv | inhibition, % at 1 µM | actives 2.3% (n = 360,000) | purified M. tuberculosis FBA, fluorescence read-out | Fructose-bisphosphate aldolase (Mycobacterium tuberculosis (strain ATCC 25618 / H37Rv)), …; in the data active = inhibition above about 27%
UGM FP inh: M. tuberculosis UGM enzyme inhibitors, primary screen, biochemical, fluorescence polarization, single point; UDP-galactopyranose mutase (Mycobacterium tuberculosis (strain ATCC 25618 / H37Rv)), …; purified UGM, fluorescence polarization probe displacement; inhibition, % at 10 µM; actives 0.06% (n = 320,000); AID 504406, 2011; in the data active = inhibition above about 10%, passing the limit was not always enough; inconclusive = no clear call, values can overlap the other calls
Vc quorum ag-2: V. cholerae lux activation without autoinducers – BH1578 luxS cqsA deficient, cherry-pick, plate reader, dose response; shares compounds with Vc quorum ag-1; V. cholerae BH1578 lux reporter, luminescence, 6 h; activation, % at 50 µM; 620 tested, under 10 active; AID 602243, 2012; call rule not given here
Hits are given with their value; i = inactive; ? = inconclusive; nt = no result given.

SMILES	Rv3671c inh	Vc quorum ag-1	RecA intein inh	GDH-TPI inh	Mtb FBA inh	UGM FP inh	Vc quorum ag-2
COCCCn1c(=S)[nH]c2ccc(N3CCOCC3)cc2c1=O	i	i	i	i	i	i	i
Cc1ccc(S(=O)(=O)N2CCC(C(=O)NCCN3CCOCC3)CC2)cc1	nt	i	nt	i	i	nt	nt
CSC1=C(C#N)C(C)C2=C(CC(C)(C)CC2=O)N1 (configuration not stated)	i	i	i	i	i	i	nt
CCOc1ccc(CNC(=O)c2ccco2)cc1	i	60	i	i	i	i	i
O=C(Oc1nsnc1N1CCCCC1)N1CCOCC1	i	i	i	i	i	i	i
O=C(c1cccs1)n1nc(-c2ccco2)nc1SCc1ccccc1	i	nt	i	nt	nt	i	nt
CCc1cc(C(=O)c2ccccc2OC)c(N)s1	i	i	i	i	i	i	i
Cc1ccccc1C(=O)Nc1cccc(N)c1	i	48	i	i	i	i	i
Cc1noc(/C=C/N(C)C)c1S(=O)(=O)N1CCN(c2ccccc2)CC1	i	i	i	i	i	i	nt
CCCc1cc(CNC(=O)C2CCC(=O)N(Cc3ccccc3OC)C2)on1 (configuration not stated)	i	i	i	i	i	i	nt
O=C(Nc1cccc(-c2ccc(N3CCOCC3)nn2)c1)c1ccccc1Cl	i	i	i	i	i	i	i
Cc1ccccc1C(=O)Nc1ccc(-c2nc3ccc(C(=O)c4ccccc4)cc3[nH]2)cc1	i	i	i	i	i	i	i
O=c1c2cc(N3CCOCC3)ccc2[nH]c(=S)n1CC1CCCO1 (configuration not stated)	i	i	i	i	i	i	i
CCCNC(=O)Cc1ccsc1	i	i	i	i	i	i	i
COc1ccc(C(C)=O)cc1Cn1c(C)c(C(=O)NCc2ccc3c(c2)OCO3)sc1=O	nt	i	nt	i	i	nt	nt
COc1cccc(CNC(=O)CC(NC(=O)c2ccccc2)c2ccccc2)c1 (configuration not stated)	i	i	i	i	i	i	nt
CCOc1ccc(/C(O)=C2/C(=O)C(=O)N(CCOCCO)C2c2ccccn2)cc1 (configuration not stated)	i	i	i	i	i	i	i
COc1cccc(-c2nnn(CC(=O)N(C3CCCCC3)C3CCS(=O)(=O)C3)n2)c1 (configuration not stated)	nt	i	nt	i	i	nt	nt
CCNC(=O)C1(C)CCCN(CC(=O)c2ccccc2OC)C1 (configuration not stated)	nt	i	nt	i	i	nt	nt
O=C(NCCCN1CCOCC1)c1cc(-c2ccccc2)nc2ccccc12	i	i	i	i	i	i	nt
CCOC(=O)C1CCN(C(=O)Nc2ccc3c(c2)nc(C)n3C)CC1	i	?	i	i	i	i	i
Cc1ccc(/C=N/NC(=O)c2cccc(NC(=O)c3ccccc3C)c2)o1	i	i	nt	i	i	i	nt
Cc1occc1-c1nnc(SCC(=O)NCc2cccs2)n1-c1ccc(F)cc1	i	i	i	i	i	i	i
CCCNC(=O)C1(C)CCCN(C(=O)C2(c3ccc(Cl)cc3)CCCC2)C1 (configuration not stated)	nt	i	nt	i	i	nt	nt
O=c1cc(CSc2ccccn2)c2ccccc2[nH]1	i	27	nt	i	i	i	i
O=C(COC(=O)C1CC1)Nc1ccc(Cl)cc1Cl	i	i	nt	i	i	i	nt
CCOC(=O)c1nc(Nc2ccccc2)c2ccccc2n1	i	i	i	i	i	i	nt
Cc1nn2cnnc2c(C)c1Cc1c(F)cccc1Cl	i	165.0	i	i	140.6	i	i
